Screen size: about 1,200 compounds; about 210 (18%) were called active. No stated cut-off is given here; in the data, active means inhibition above about 30%; inactive means the rest. Only a sample is shown.
assay: HTRF signal interference by compounds, confirmation, artefact control for SUMOylation inhibitor project, biochemical, uHTS (AID 2069); settings: HTRF interference counterscreen, fluorescence, at 35 µM, hits give high values

| Compound | inhibition |
| --- | --- |
| O=C1CC(c2ccco2)CC(O)=C1C=Nc1cc(Cl)ccc1Cl (stereo unspecified) | 1.35% (inactive) |
| O=C(NC1(O)C(=O)c2ccccc2C1=O)c1ccc(C(F)(F)F)cc1 | 56.5% (active) |
| O=[N+]([O-])c1ccc(N2CCN(CCO)CC2)c2ncccc12 | -19.1% (inactive) |
| COc1ccc(C(=O)Nc2nc3c(s2)Cc2cc(OC)ccc2-3)cc1 | 5.45% (inactive) |
| Cc1nnc(Sc2cc(NCCCO)c([N+](=O)[O-])c3nonc23)s1 | -3.2% (inactive) |
| Cc1cc(Br)ccc1-n1[nH]c(C)c(C=Nc2cccc3nsnc23)c1=O | 14.9% (inactive) |
| COC(=O)c1cc(O)cc(OC)c1Oc1cc(C)cc(O)c1C(=O)O | 11% (inactive) |
| COc1cccc(C(=O)Nc2cccc(C(=O)NC3=NN(c4c(Cl)cc(Cl)cc4Cl)C(=O)C3)c2)c1 | -11.8% (inactive) |
| N#CC(c1nc2ccccc2nc1N1CCCC1)S(=O)(=O)c1cccs1 (stereo unspecified) | -0.1% (inactive) |
| CCOC(=O)c1c2ccc(OCC(=O)N/N=C/c3ccc(C)cc3)cc2n2ccccc12 | 19.8% (inactive) |
| NS(=O)(=O)c1ccc(NC2=CC(=O)C(=O)c3ccccc32)cc1 | 9.2% (inactive) |
| S=c1[nH]nc(-c2cc(-c3ccccc3)n[nH]2)n1/N=C/c1cccc(Cl)c1 | -8.55% (inactive) |
| CN(C)/C=N/c1nc2nccc(-c3cccnc3)n2n1 | 49.2% (active) |
| CCOCCCNC1=C(Cl)C(=O)c2ccccc2C1=O | -7.4% (inactive) |
| CC1=NN(c2ccc(C(=O)O)cc2)C(=O)/C1=C\c1ccc(OC(=O)c2cccs2)cc1 | 12.1% (inactive) |
| CC(=O)NC1C(=O)N(CCN2CCOCC2)c2ccc(Br)cc21 (stereo unspecified) | 32.2% (active) |
| CCC(NC(=O)Nc1ccc(O)cc1)(C(F)(F)F)C(F)(F)F | -9.2% (inactive) |
| Brc1ccc(C2Nc3cccc4cccc(c34)N2)o1 | -8.65% (inactive) |
| CC(=O)Nc1cccc(NC(=S)Nc2cccc3ccccc23)c1 | -2.65% (inactive) |
| CCc1ccc(NC(=O)NNC(=O)c2cc3ccccc3cc2O)cc1 | 8.2% (inactive) |
| CC(=O)c1sc2nc(CSc3nnnn3-c3ccccc3)[nH]c(=O)c2c1C | 0.9% (inactive) |
| COc1cc(/C=N/NC(=O)c2cc(-c3ccco3)nc3ccccc23)cc(OC)c1O | -5.6% (inactive) |
| NC(=O)N/N=C/c1ccc2cccc(OCc3ccccc3)c2n1 | 68.3% (active) |
| CCOc1cc2c(C#N)c(N3CCCCC3)nc(N)c2c(N)n1 | 20.6% (inactive) |
| COc1ccc(S(=O)(=O)C(C#N)c2nc3ccccc3nc2N2CCCC(C)C2)cc1 (stereo unspecified) | 13.2% (inactive) |
| O=C(O)/C=C/C(=O)Nc1ccc(O)cc1 | -0.1% (inactive) |

Reference: PubChem BioAssay AID2069 (Sanford-Burnham Center for Chemical Genomics, 2009)
